Consider 27 molecules from PubChem BioAssay AID431 (Sanford-Burnham Center for Chemical Genomics, 2006).

The whole screen tested about 63,000 compounds, of which about 1,100 (1.7%) were called active. Many of the other results were omitted from the sample, so actives are more common in it than they were. Entries with a potency or affinity are not part of this list. Unmarked numbers belong to inactive results.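 The calls were made as follows: active = compounds whose percent cytotoxicity in the single-dose primary screen, scaled between solvent and toxic-drug controls, exceeds 50; inactive = the rest.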

This assay is described as follows: cytotoxicity in KRAS-transformed pancreatic duct cells, primary screen, cell-based, fluorescence, HTS (AID 431).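 Also: 0% = DMSO solvent wells and 100% = doxorubicin-treated wells.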 The note with it: HPDE-C7K KRASV12 cells, Alamar Blue viability, 48 h; at 10 µM; active compounds read high. A general note: Resazurin is reduced to fluorescent resorufin, in cell work by metabolically active cells.
As for `COc1ccccc1NC(=O)CN1CCC(n2nnc3cc(F)ccc32)CC1`, the cytotoxicity is -3.1%.
For the molecule `CCCCn1c(-c2nonc2NC(=O)c2ccccc2Cl)nc2ccccc21`, the cytotoxicity is 53.9% (active).
Next, `CCC(CC)C(=O)NCCc1cc2c(OC)ccc(OC)c2[nH]c1=O`: 7.1%; `COC(=O)Cc1cc(=O)n(-c2ccccc2)[nH]1`: -4.1%.
Next, `Cc1nc(-c2ccccc2)cc(=O)[nH]1`: 6.9%.
Next, `O=C(COc1ccccc1Cl)NCc1ccncc1`: -2.3%; `O=C(CSc1nc2ccccc2o1)Nc1ccccc1`: -14.6%.
As for `Cc1nnc2sc(-c3cc4ccccc4o3)nn12`, the cytotoxicity is 8.5%.
Next, `CCOC(=O)COc1ccc(S(=O)(=O)NCCC2=CCCCC2)cc1`: 53.1% (active); `CCOC(=O)c1c(C)oc2c1c(C=NCC1CCCO1)c(O)c1ccccc12` (configuration not stated): -16.3%; `CC(=O)O[C@]1(C(C)=O)CC[C@H]2[C@@H]3C=C(C)C4=CC(=O)CC[C@]4(C)[C@H]3CC[C@@]21C`: -15.6%.
Regarding `NC(=O)C1CCN(C(=O)CN(c2cccc(C(F)(F)F)c2)S(=O)(=O)c2ccccc2)CC1`, the cytotoxicity is -1.4%.
With `Cc1oc(-c2ccc(F)cc2)cc1-c1nn2c(-c3ccco3)nnc2s1`, the cytotoxicity is -11.2%.
In the case of `CCCCS(=O)(=O)/C=C\C=C/S(=O)(=O)CCCC` it was 112% (active); in that of `COC(=O)C1=C(C)n2cnnc2NC1c1ccc(Cl)cc1` (configuration not stated), 6.1%.
Regarding `CCC(C)C1C(C#N)=C(N)Oc2n[nH]c(C)c21` (configuration not stated), the cytotoxicity was 7.5%.
In the case of `CCC(=O)Nc1cc(NC(=O)CSc2ncc(-c3ccc(F)cc3)n2Cc2ccco2)ccc1C` it was 3.3%; in that of `Nc1c(C(=O)NCCN2CCOCC2)c2nc3ccccc3nc2n1CCc1ccccc1F`, 7.5%; in that of `CN(C(=O)c1ccc2c(=O)n3c(nc2c1)CCCCC3)c1ccccc1`, -5.5%.
For the molecule `CN(CC(=O)Nc1ccc(C#N)cc1)Cc1ccc(Cl)cc1`, the cytotoxicity was 2.8%.
Next, `Fc1ccc(Br)cc1C1C=C(c2ccc(Br)s2)Nc2ncnn21` (configuration not stated): 56.5% (active).
Next, `O=C(c1ccccc1F)N1CCN(c2cccc(C(F)(F)F)c2)CC1`: -5.2%; `C=CCn1c(SCC(=O)Nc2ccc(C(=O)OCC)cc2)nnc1-c1cccs1`: -6.9%; `O=C1c2ccccc2NC(c2ccco2)N1O` (configuration not stated): 9.4%.
Regarding `O=c1oc2cc(O)ccc2c2oc3cc(O)ccc3c12`, the cytotoxicity was 41%.
Next, `Cc1cc(C)c2nc(SCC(=O)N3CCCCC3)c(C#N)cc2c1`: 2.7%; `CCN(C(=O)COc1ncnc2ccc(Br)cc12)C1CCS(=O)(=O)C1` (configuration not stated): -5.5%.
